Reference: PubChem BioAssay AID504377 (National Center for Advancing Translational Sciences (NCATS), 2011)
Activity calls are given as the source filed them. No rule for the calls is given here.

test: Immunofluorescence assay for phosphorylation of ATM-targeted proteins for Identifying a Potential Treatment of Ataxia-Telangiectasia: SAR for Probe; conditions: F2111 A-T fibroblasts, KAP-1 pS824 immunofluorescence, NCS
Description: NIH Chemical Genomics Center [NCGC] NIH Molecular Libraries Probe Centers Network [MLPCN] MLPCN Grant: MH089030-01 Assay Submitter (PI): Wei Zheng and Yosef Shiloh Ataxia-telangiectasia (A-T) is a devastating and progressive disease for which, there is no cure. Although A-T is a multisystem disease, it is stereotyped characterized by its neurological symptoms such as truncal ataxia, due to cerebellar cortical degeneration of the Purkinje and granule cells. Other symptoms of A-T are telangiectasias (dilated blood vessels), primary immunodeficiency, marked sensitivity to ionizing radiation (IR), chromosomal instability and predisposition to cancer. The underlying genetic cause of A-T is null mutations in the ATM (A-T mutated) gene. ATM is a nuclear serine/threonine kinase that functions as a master regulator of the cellular responses to double strand breaks (DSBs) in the DNA. Upon activation by DSBs, ATM phosphorylates a plethora of downstream targets, including KAP-1 on […]. KAP-1 phosphorylation occurs shortly in response to DSBs and mediates global chromatin relaxation, which facilitates DSB repair. To screen for small molecules that will compensate for the loss of ATM in cells derived from A-T patients, we monitored KAP-1 phosphorylation as a readout for ATM-like activity using an AlphaLISA assay. […]

SMILES | Potency
CC(=O)c1c(O)c(C)c(O)c(Cc2c(O)c3c(c(C(=O)/C=C/c4ccccc4)c2O)OC(C)(C)C=C3)c1O | 10 µM (active)
